# PubChem BioAssay (NCATS)
# Inconclusive results are not listed. The source made the active and inactive calls. The call rests on the fitted dose curve; in most records, active means well fitted activation curve with a large enough effect; inconclusive means small, poorly fitted or top-dose-only effect; inactive means no such curve, though single readings can be large or run the other way. Non-standard residues stand in square brackets, D forms with d. Residues, ends and D or L forms follow the SMILES beside them. pGlu = O=C1CC[C@@H](C(=O)O)N1
# Target: Cellular tumor antigen p53 (Homo sapiens) (UniProt P04637)
# Experiment: Primary qHTS for small molecule compounds that upregulate eGFP-tagged delta133p53alpha (in N-terminal) cells. (AID 2060322);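 further: series mostly up to about 56 µM; 0% = DMSO vehicle and 100% = reference activator; nearly all actives have a fitted effect of over 75% in size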
# Details: NCI-H358 eGFP-delta133p53alpha fluorescence, 24 h; activation: active compounds read high
# In short: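 NCI-H358 cells pre-induced 24 h with 10 ng/ml doxycycline to express N-terminal eGFP-delta133p53alpha, then dosed 24 h at 37C without doxycycline; fixed, Hoechst-stained, GFP intensity by laser scanning cytometry, normalized to DMSO (0%) and 57.5 uM 5-azacytidine (100%).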
# Sequence of Cellular tumor antigen p53 (Homo sapiens) (P04637 whole entry, looked up): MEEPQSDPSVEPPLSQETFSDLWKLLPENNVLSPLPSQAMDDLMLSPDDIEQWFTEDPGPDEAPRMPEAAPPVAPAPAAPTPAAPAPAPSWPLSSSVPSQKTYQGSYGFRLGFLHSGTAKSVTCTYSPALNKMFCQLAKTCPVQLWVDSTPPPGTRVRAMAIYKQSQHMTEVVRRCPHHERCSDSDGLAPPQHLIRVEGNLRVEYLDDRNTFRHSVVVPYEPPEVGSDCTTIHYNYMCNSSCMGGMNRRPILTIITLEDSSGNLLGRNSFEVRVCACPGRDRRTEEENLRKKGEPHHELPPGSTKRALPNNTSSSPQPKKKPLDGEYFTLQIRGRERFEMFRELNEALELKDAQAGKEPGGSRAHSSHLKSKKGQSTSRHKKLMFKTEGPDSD
row,Compound,activation
1,COc1cc(C(=O)N2CCCCCCC2)cc(OC)c1OC,-6.21% (inactive)
2,C/C=C(/C(=C/C)c1ccc(O)cc1)c1ccc(O)cc1,15.1% (inactive)
3,CC[C@]1(O)C[C@@H]2CN(CCc3c([nH]c4ccccc34)[C@@](C(=O)OC)(c3cc4c(cc3OC)N(C=O)[C@@H]3C45CCN4CC=C[C@](CC)([C@H]45)[C@@H](OC(C)=O)[C@]3(O)C(=O)OC)C2)C1 (stereo partly drawn),-1.44% (inactive)
4,O=C(NNC(=O)c1ccc(CNS(=O)(=O)c2ccc(F)c(Cl)c2)cc1)c1ccccc1,15.5% (inactive)
5,CCCCOc1ccc(OCCCN2CCOCC2)cc1,22.6% (inactive)
6,CN=C(NC#N)Nc1ccc(C2=NNC(=O)CC2C)cc1 (stereo not drawn),6.69% (inactive)
7,CCc1cc(C(C)=NOCc2ccc(C3CCCCC3)c(C(F)(F)F)c2)ccc1CN1CC(C(=O)O)C1,10.9% (inactive)
8,CCCCCCCCCCCCCCCC(=O)OC(C)C,-15.3% (inactive)
9,O=C(O)c1c(O)c(-c2ccccc2)nc2ccccc12,22% (inactive)
10,Oc1ccc(C(O)CNCCCCCCNCC(O)c2ccc(O)c(O)c2)cc1O (stereo not drawn),2.82% (inactive)
11,C=CC1(C)CC(=O)C2(O)C(C)(O1)C(OC(C)=O)C(O)C1C(C)(C)CCC(O)C12C (stereo not drawn),-19.1% (inactive)
12,NC(=O)N[C@@H](CCC(=O)O)C(=O)O,-5.02% (inactive)
13,CCNC(=O)[C@@H]1CCCN1C(=O)[C@H](CCCN=C(N)N)NC(=O)[C@H](CC(C)C)NC(=O)CNC(=O)[C@H](Cc1ccc(O)cc1)NC(=O)[C@H](CO)NC(=O)[C@H](Cc1c[nH]c2ccccc12)NC(=O)[C@H](Cc1cnc[nH]1)NC(=O)[C@@H]1CCC(=O)N1 ([pGlu]HWSYGLRP-NHEt),5.86% (inactive)
